Records with an inconclusive call do not appear. Unmarked numbers belong to inactive results. The call rests on the fitted dose curve; in most records, active means well fitted cell-killing curve with a large enough effect in the repeat runs; inconclusive means weak or mixed curves; inactive means flat fitted curve, though single readings scatter.
assay: qHTS RealTime-Glo MT Cell Viability Assay in HepG2 cells - 16 hour (AID 1224885); conditions: RealTime-Glo luminescence; series mostly up to 76.8 µM; activity change, negative = cytotoxic: at the top concentration; further: nearly all actives have a fitted effect of over 50% in size
Excerpt: U.S. Tox21 Program National Center for Advancing Translational Sciences [NCATS] NIH Chemical Genomics Center [NCGC] U.S. Environmental Protection Agency [EPA] National Institutes of Environmental Health Sciences [NIEHS] National Toxicology Program [NTP] U.S. Food and Drug Administration [FDA] Tox21 Assay Overview: Measure of cell viability is critical in the cell-base assay. Analysis of cell viability is necessary for the characterization of cell responses to cytotoxic drugs and environmental stress. A RealTime-Glo MT Cell Viability Assay to monitor cell viability in real time of continues cell culture during 40 hours of compound treatment was used to screen Tox21 10K library compounds in HepG2 cells. The RealTime-Glo MT Cell Viability Assay is a nonlytic, homogeneous, bioluminescent method to measure cell viability in real time using a simple, plate-based method. The assay involves adding NanoLuc luciferase and a cell-permeant prosubstrate to cells in culture. Viable cells reduce the proprietary prosubstrate to generate a substrate for NanoLuc luciferase. This substrate diffuses from cells into the surrounding culture medium, where it is rapidly used by the NanoLuc Enzyme to produce a luminescent signal. The signal correlates with the number of viable cells, making the assay well suited for cytotoxicity studies.
Tox21 Assay Protocol Summary: The mixture of HepG2 cell suspension and reagents were dispensed at 600cells/6 ul/well in 1536-well tissue culture treated black solid bottom plates using a Multidrop dispenser. After the assay plates were incubated at a 37 C/5% CO2 incubator for 5 hours, 23 nL of compounds dissolved in DMSO, positive and negative controls was transferred to the assay plate by a pintool work station. The plates were incubated at 37 C for 40 hours. The luminescence intensity were measured at 0h, 8h, 16h, 24h, 32h and 40h time points using ViewLux plate reader during compound treatment.
On the % scale 0 is the no-effect control and ±100 the full control effect.

SMILES | activity change, negative = cytotoxic
O=C(Cl)c1ccc(F)c(Cl)c1 | -3.6%
O=C(O)CCc1nc2ccccc2[nH]1 | 0.338% [at 35.3 µM]
O=C(C1CCCCC1)N1CC(=O)N2CCCc3ccccc3C2C1 (stereo not given) | -8.14% [at 35.3 µM]
O=C1c2ccccc2C(=O)C1c1ccc2cc(S(=O)(=O)O)cc(S(=O)(=O)O)c2n1 | -18%
COc1ccc(CN(CCN(C)C)c2ncccn2)cc1 | 3.15% [at 35.3 µM]
C1CCN(CN2CCCCC2)CC1 | 0.105%
O=C(c1ccco1)N1CCNCC1 | 1.56% [at 35.3 µM]
CC(=O)c1ccc(Cl)c(Cl)c1Cl | -0.0337%
O=P(c1ccccc1)(c1ccccc1)c1ccccc1 | 0.856%
CCC(C)CCCC(C)(C)O (stereo not given) | -0.973%
CCCCCO | 0.885%
Oc1ccc(Oc2ccccc2)cc1 | -13.9%
OCCOc1cccc(OCCO)c1 | 2.24%
Cc1ccc(NC(=O)c2ccc(CN3CCN(C)CC3)cc2)cc1Nc1nccc(-c2cccnc2)n1 | -17.1% [at 35.3 µM]
CCOc1cc(OCC)c(C(C)=O)cc1OCC | -2.15%
C=C(C)C(=O)OCCCCCCCCCCOC(=O)C(=C)C | 0.897%
CCCCCCCCCCCC(=O)OCC | 3.12%
C[C@@H](O)[C@H]1C(=O)N2C(C(=O)O)=C(S[C@@H]3CN[C@H](CNS(N)(=O)=O)C3)[C@H](C)[C@H]12 | -9.52% [at 35.3 µM]
CC(=O)S[C@H](C(=O)N[C@H]1Cc2ccccc2[C@H]2CCC[C@@H](C(=O)O)N2C1=O)C(C)C | 1.84%
COc1ccnc2c1CCCCC2S(=O)c1nc2ccccc2[nH]1 (stereo not given) | 0.301% [at 35.3 µM]

SMILES | activity change, negative = cytotoxic
Clc1cccc(C(c2ccc3nc[nH]c3c2)n2ccnc2)c1 (stereo not given) | 0.22% [at 35.3 µM]
CC/C=C\CCO | 0.633%
CC(=O)Nc1ccn(C2COC(COC(=O)c3ccccc3)O2)c(=O)n1 (stereo not given) | 0.217% [at 35.3 µM]
CCCCCCCCCCCCN1CCOCC1 | 0.0627%
CC(=O)CC/C=C(\C)CC/C=C(\C)CC/C=C(\C)CCC=C(C)C | 1.13% [at 35.3 µM]
CC(O)CN (stereo not given) | 1.36%
O=C(c1ccc(Cl)cc1)c1ccc(Cl)cc1 | -1.54%
O=c1c2ccccc2oc2ccccc12 | 1.61%
O=C(Cl)c1cc(Cl)cc(Cl)c1 | -1.56%
CCCCOc1ccc(N)cc1 | 1.48%
CCCCOC(=O)C(C)Oc1ccc(Oc2ccc(C(F)(F)F)cn2)cc1 (stereo not given) | -13.3%
OCC(O)c1ccccc1 (stereo not given) | -0.659%
CO[C@@H]1[C@@H](O[C@@H]2O[C@H](C)[C@@H](O[C@H]3C[C@@](C)(O)[C@@H](O)[C@H](C)O3)[C@H](N(C)C)[C@H]2O)[C@@H](CC=O)C[C@@H](C)[C@@H](O[C@@H]2CC[C@H](N(C)C)[C@@H](C)O2)/C=C/C=C/C[C@@H](C)OC(=O)C[C@H]1OC(C)=O | -7.72% [at 35.3 µM]
C=CC(=O)NC(C)(C)C | 0.972%
CC(C(=O)O)c1ccc(/C=C2\CCCCC2=O)cc1 (stereo not given) | 6.58% [at 35.3 µM]
CC(C)(C)c1ccc(CCC=O)cc1 | -3.03%
CC(C(=O)O)c1ccc2c(c1)Cc1cccnc1O2 (stereo not given) | 3.65% [at 35.3 µM]
NC(=O)c1ccccc1 | 1.54%
CC(CCl)OC(C)CCl (stereo not given) | -0.342%
C1=COCCC1 | -1.43%
